Our source for the outcome and AC50 values is PubChem BioAssay (EPA / NIEHS).

Read-out in test [1]: TIMP metallopeptidase inhibitor 2 (TIMP2), TIMP2 (gene 7077)
Nature of the test: BSK_KF3CT_TIMP2: BioMAP Diversity Plus: KF3CT Assay for TIMP metallopeptidase inhibitor 2 (TIMP2) Biomarker Activity (AID 2283071). Particulars: primary human keratinocytes with fibroblasts; actives raise or lower the signal. The gist of the method: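 Cells: human keratinocytes co-cultured with foreskin fibroblasts. Treat with chemical, 24 h. Measure TIMP-2 by ELISA; fit curves bidirectionally vs DMSO baseline.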

Read-out in test [2]: Transforming growth factor beta 1 (TGFb1), TGFB1 (gene 7040)
Nature of the test: BSK_KF3CT_TGFb1: BioMAP Diversity Plus: KF3CT Assay for Transforming growth factor beta 1 (TGFb1) Biomarker Activity (AID 2283072). Particulars: primary human keratinocytes with fibroblasts; actives raise or lower the signal. An outline of the steps: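 Primary human skin cells (keratinocytes, foreskin fibroblasts) were co-cultured, exposed to test chemical and sampled at 24 h. TGF-b1 levels were measured by ELISA and fitted bidirectionally relative to DMSO.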

Read-out in test [3]: C-C motif chemokine 2 (Homo sapiens) (UniProt P13500)
Nature of the test: BSK_KF3CT_MCP1: BioMAP Diversity Plus: KF3CT Assay for Monocyte Chemoattractant Protein 1 (MCP1/CCL2) Biomarker Activity (AID 2283073). Particulars: primary human keratinocytes with fibroblasts; actives raise or lower the signal. An outline of the steps:
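ELISA readout of MCP-1 after 24 h chemical dosing of a human skin primary co-culture of keratinocytes and foreskin fibroblasts. Activity was fitted in both directions against DMSO.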

Read-out in test [4]: Matrix Metallopeptidase 9 (MMP9), MMP9 (gene 4318)
Nature of the test: BSK_KF3CT_MMP9: BioMAP Diversity Plus: KF3CT Assay for Matrix Metallopeptidase 9 (MMP9) Biomarker Activity (AID 2283074).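 As to AC50: MMP9 protein level quantified by ELISA in the co-culture.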 Particulars: primary human keratinocytes with fibroblasts; actives raise or lower the signal. An outline of the steps:
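Human keratinocyte/foreskin fibroblast co-culture; compound added; 24 h; MMP-9 by ELISA; bidirectional fit vs DMSO baseline.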

Read-out in test [5]: urokinase plasminogen activator (uPA), PLAU (gene 5328)
Nature of the test: BSK_KF3CT_uPA: BioMAP Diversity Plus: KF3CT Assay for urokinase plasminogen activator (uPA) Biomarker Activity (AID 2283075). Particulars: primary human keratinocytes with fibroblasts; actives raise or lower the signal. The gist of the method: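 ELISA readout of uPA, analyzed for signal gain or loss relative to DMSO, from a human primary keratinocyte–foreskin fibroblast co-culture measured 24 h after chemical treatment.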

Read-out in the next test: CD40, CD40 (gene 958)
Nature of the test: BSK_LPS_CD40: BioMAP Diversity Plus: LPS Assay for CD40 Biomarker Activity (AID 2283076). Particulars: primary human HUVEC with PBMC; actives raise or lower the signal. An outline of the steps:
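Cells were dosed, incubated 24 h, then assayed for CD40 by ELISA. Gain or loss of signal was analysed relative to DMSO controls. The culture paired human umbilical vein endothelium with peripheral blood mononuclear cells.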

Read-out in test [6]: E-selectin (Homo sapiens) (UniProt P16581)
Nature of the test: BSK_LPS_Eselectin: BioMAP Diversity Plus: LPS Assay for Eselectin Biomarker Activity (AID 2283077). Particulars: primary human HUVEC with PBMC; actives raise or lower the signal. An outline of the steps:
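Primary human vascular co-culture (endothelium plus PBMC) was dosed with chemical, then E-selectin quantified by ELISA at 24 h. Endpoint values derive from bidirectional curve fitting relative to DMSO.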

Read-out in test [7]: Interleukin-8 (IL8), CXCL8 (gene 3576)
Nature of the test: BSK_LPS_IL8: BioMAP Diversity Plus: LPS Assay for Interleukin-8 (IL8) Biomarker Activity (AID 2283078). Particulars: primary human HUVEC with PBMC; actives raise or lower the signal. An outline of the steps:
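Readout is IL-8 by ELISA, taken 24 h after compounds were added to LPS-stimulated endothelial/PBMC co-cultures. Both increases and decreases relative to DMSO control were scored through bidirectional fitting.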

Test [8] is described as follows: BSK_LPS_SRB: Viability Assessment in the BioMAP Diversity Plus: LPS Assay (AID 2283079).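 Also: total protein by sulforhodamine B absorbance as a cytotoxicity measure; measured one day after compound addition; fitted in both directions against DMSO so loss or gain of signal counts.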 Particulars: primary human HUVEC with PBMC. The gist of the method: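 Readout is SRB absorbance at 560 nm (0.1% stain, TCA-fixed parallel cultures) as a total-protein cytotoxicity measure. Cells: primary human umbilical vein endothelium plus peripheral blood mononuclear cells, 24 h after chemical exposure; DMSO served as baseline.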

Read-out in test [9]: Interleukin-1 alpha (IL1a), IL1A (gene 3552)
Nature of the test: BSK_LPS_IL1a: BioMAP Diversity Plus: LPS Assay for Interleukin-1 alpha (IL1a) Biomarker Activity (AID 2283080). Particulars: primary human HUVEC with PBMC; actives raise or lower the signal. The gist of the method:
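ELISA read-out of IL-1 alpha from a human primary vascular co-culture (endothelium plus PBMC) under LPS, sampled 24 hours post-dosing. Activity was fitted in both directions relative to DMSO controls.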

Molecules are shown by their SMILES. Where “and” joins values, the source holds several entries; their conditions need not be identical. Equal entries are not always repeated. Calls of active or inactive are those of the source. The calls were made as follows: active = hit-call score of the fitted dose curve at least 0.9, where 1 is the maximum; inactive = score below 0.9.

E-selectin (Homo sapiens), sequence (P16581 whole entry, looked up): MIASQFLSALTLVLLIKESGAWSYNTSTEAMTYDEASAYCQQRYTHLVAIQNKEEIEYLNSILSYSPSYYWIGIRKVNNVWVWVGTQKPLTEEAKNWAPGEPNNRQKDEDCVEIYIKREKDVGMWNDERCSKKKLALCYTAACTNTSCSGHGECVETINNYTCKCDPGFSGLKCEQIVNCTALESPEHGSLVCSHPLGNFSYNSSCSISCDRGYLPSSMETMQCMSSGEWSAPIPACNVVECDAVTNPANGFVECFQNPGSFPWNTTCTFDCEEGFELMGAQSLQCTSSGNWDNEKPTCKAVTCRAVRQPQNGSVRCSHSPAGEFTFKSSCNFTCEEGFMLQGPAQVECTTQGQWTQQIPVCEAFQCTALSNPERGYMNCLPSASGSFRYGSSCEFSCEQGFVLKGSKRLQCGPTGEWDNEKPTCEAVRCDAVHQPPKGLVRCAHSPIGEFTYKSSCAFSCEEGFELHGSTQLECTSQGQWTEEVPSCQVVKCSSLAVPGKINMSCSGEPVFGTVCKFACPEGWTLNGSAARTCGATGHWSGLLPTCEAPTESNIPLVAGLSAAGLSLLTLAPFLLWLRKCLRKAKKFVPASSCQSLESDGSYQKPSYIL

For the compound `O=C1OC[C@H](Cc2cccc(O)c2)[C@H]1Cc1cccc(O)c1`, the outcome in test [1] was “inactive”; in test [2], “inactive”; in test [3] it was “inactive”; in test [4] it was “inactive”; in test [5], “inactive”; in the test with CD40, CD40 (gene 958), “inactive”. In addition, the outcome in [6], in test [7], in [8] and in test [9] was inactive.

Take `CCN(CC)C(=O)N(CC)CC`: the outcome in [1] is “inactive”; in test [2], “inactive”; in [3], “inactive”; in [4] it was “inactive”; in [5] it was “inactive”; with CD40, CD40 (gene 958), “inactive”. Further, the outcome in test [6], in test [7], in test [8] and in test [9] was inactive.

As for `CC(=O)c1c(C)c([N+](=O)[O-])c(C(C)(C)C)c([N+](=O)[O-])c1C`, the outcome in [1] is “inactive”; in test [2], “inactive”; in [3], “inactive”; in test [4], “inactive”; in test [5], “inactive”; in the test with CD40, CD40 (gene 958) it was “inactive”. Further, the result in test [6], in test [7], in test [8] and in test [9] was inactive.

As for `c1ccc(Oc2ccccc2)cc1`, the half-maximal activity concentration (AC50) (as a rule, the concentration at which the activity in the assay is half-maximal) in test [1] is 30.8 µM (active); in [2], 20 µM (active); in test [3], 30.7 µM (active); in test [4] it was 20 µM (active); in test [5] it was 20 µM (active). Besides, the outcome with CD40, CD40 (gene 958) was “inactive”; in test [6], “inactive”; in test [7], “inactive”; in test [8], “inactive”; in [9] it was “inactive”.

Take `C=C(C)C(=O)OCCOCCOCCOC(=O)C(=C)C`: the outcome was “inactive” in test [1]; “inactive” in [2]; “inactive” in [3]; “inactive” in test [4]; “inactive” with CD40, CD40 (gene 958); “inactive” in test [6]. The result in test [7], in test [8] and in test [9] was inactive. In addition, the AC50 in [5] is 3.97 µM (active).

As to `c1ccc(CCc2ccccc2)cc1`, the half-maximal activity concentration (AC50) in [1] was 13.4 µM (active); in [2] it was 12.8 µM (active); in test [3], 20 µM (active); in test [4], 28.5 µM (active); in test [5], 20 µM (active); in the test with CD40, CD40 (gene 958) it was 30.9 µM (active). Also, the AC50 is 31.9 µM (active) in [6], 20 µM (active) in test [7], 36.4 µM (active) in [8] and 32.7 µM (active) in test [9].

`CC1(C)C2=CCCC(C)(C)[C@]23CC[C@H]1C3`: the figures for the AC50 in test [1], in [2] and in test [3] were 30.2 µM (active), 7.31 µM (active) and 20 µM (active), respectively. The outcome in [4] was “inactive”; in test [5], “inactive”; with CD40, CD40 (gene 958), “inactive”; in test [6], “inactive”; in test [7] it was “inactive”; in test [8], “inactive”. Further, in test [9], the outcome was inactive.

`CCCCN(CCCC)C(=O)N(CCCC)CCCC`: the AC50 was 4.62 µM (active) in test [1]; 5.42 µM (active) in test [2]; 4.75 µM (active) in [3]; 10.3 µM (active) in [4]; 7.68 µM (active) in test [5]; 20 µM (active) with CD40, CD40 (gene 958). Besides, the half-maximal activity concentration (AC50) in test [6] was 20 µM (active); in [8], 30.2 µM (active); in [9], 20 µM (active). The result in [7] was inactive.

With `CC1(C)CCC[C@]2(C)[C@H]3CCO[C@]3(C)CC[C@@H]12`, the AC50 is 33.1 µM (active) and 33.9 µM (active) in [1]; 33.9 µM (active) and 30.7 µM (active) in test [3]; 36.7 µM (active) and 35.6 µM (active) in [4]; 36.6 µM (active) and 37.8 µM (active) in [5]. The outcome is “inactive” with CD40, CD40 (gene 958); “inactive” in test [6]; “inactive” in [7]; “inactive” in [8]; “inactive” in test [9].

Turning to `CC(=O)Nc1ccc(C(=O)CCl)cc1`, the half-maximal activity concentration (AC50) is 20 µM (active) in test [1]; 28.6 µM (active) in test [3]; 20 µM (active) in [4]; 30 µM (active) in test [5]; 5.35 µM (active) in the test with CD40, CD40 (gene 958); 4.61 µM (active) in [6]. Further, the half-maximal activity concentration (AC50) is 3.91 µM (active) in test [7], 9.55 µM (active) in test [8] and 4.52 µM (active) in [9].

For `CC(=O)C1(C)CC2=C(CCCC2(C)C)CC1C` (stereo not drawn), the AC50 is 5.63 µM (active) in [1]; 10.3 µM (active) in test [3]; 10.9 µM (active) in test [4]; 11.6 µM (active) in test [5]; 6.43 µM (active) with CD40, CD40 (gene 958); 9.47 µM (active) in test [6]. For the same compound, the AC50 in test [7] is 10.1 µM (active); in test [8], 13.3 µM (active); in [9] it was 5.8 µM (active). In test [2], the result was inactive.
